# Measured values taken from PubChem BioAssay AID463173 (ICCB-Longwood Screening Facility, Harvard Medical School, 2010).
# Out of some 52,000 compounds screened, about 1,700 (3.3%) were called active. No stated cut-off is given here; in the data, active means survival mostly below about 52% (no sharp cut-off); inactive means mostly above about 56%. This excerpt belongs to a sample that is enriched for actives.
# System: Wild type
# Assay: growth inhibition of S. aureus wild type versus tarO mutant, primary screen, teichoic acid synthesis inhibitors, RN4220, OD600 (AID 463173)
# Settings: S. aureus RN4220 wild type/DeltatarO growth, OD600, 18 h, hits give low values, screened at 18.75 µg/mL (by protocol)
row,Compound,survival
1,CCCCN(CC)C(=O)c1cc2c(=O)n3cccc(C)c3nc2s1,77% (inactive)
2,COc1cc(OC)c(NC(=O)Cn2c(=O)nc(-c3ccccc3)c3ccccc32)cc1Cl,68% (inactive)
3,COc1ccc2cc3cc(C(=O)Nc4cc(C)c(Cl)cc4OC)oc3nc2c1,88% (inactive)
4,Cc1ccc(NC(=O)c2c(C)oc3ncn(CC(C)C)c(=O)c23)nc1,129% (inactive)
5,CCCC(=O)Nc1ccc(NC(=O)c2sc3ccccc3c2Cl)cc1,128% (inactive)
6,Cc1cc(C)cc(OCC(=O)Nc2ccc(S(=O)(=O)Nc3onc(C)c3C)cc2)c1,73% (inactive)
7,Cc1ccc(Nc2c(-c3ccc(N4CCOCC4)cc3)nc3c(C)cccn23)cc1,83% (inactive)
8,Cc1cccc(-c2noc(CN(C(=O)c3ccc(C)c(C)c3)C(C)C)n2)c1,0% (active)
9,COc1ccc(OCC(=O)Nc2ccc(-c3nc4cc(C)c(C)cc4o3)cc2)cc1,77% (inactive)
10,Cc1sc(NC(=O)COc2ccc(C(C)(C)C)cc2)c(C(=O)OC(C)C)c1C,10% (active)
11,CCn1c(=O)cc(SCC(=O)NCc2cccc(Cl)c2)c2ccccc21,60% (inactive)
12,Cc1ccc(S(=O)(=O)Nc2cc3c(cc2N2CCOCC2)n(C)c(=O)n3C)cc1,80% (inactive)
13,Cc1cccc(N2CCN(C(=O)Cn3c(=O)c4cccn4c4ccc(F)cc43)CC2)c1C,85% (inactive)
14,Cc1cccc(CNC(=O)Cn2ccc3cc(S(=O)(=O)N4CCCC4)ccc32)c1,69% (inactive)
15,CN1CCN(C(c2ccccc2)c2sc3nc(-c4ccco4)nn3c2O)CC1 (stereo unspecified),59% (inactive)
16,CCOC(=O)c1ccc(Nc2nc3nonc3nc2Nc2cccc(C)c2C)cc1,0% (active)
17,CCCCOc1ccc(S(=O)(=O)Nc2ccc(-c3ccc(N4CCCCCC4)nn3)cc2)cc1,75% (inactive)
18,CCCCn1c(SCC(=O)c2ccccc2)nc2c(sc3ccccc32)c1=O,-1% (active)
19,CCN(CCCNC(=O)c1cc2c(Cl)nc3ccccc3c2s1)Cc1ccccc1,96% (inactive)
20,COc1cc(OC)c(NS(=O)(=O)c2c(C(=O)N3CCCCCC3)c(C)n(C)c2C)cc1Cl,54% (inactive)
21,CC(=O)c1ccc(N2CCN(C(=O)C3CCN(S(=O)(=O)c4c(C)noc4/C=C/c4ccc(C)cc4)CC3)CC2)cc1,127% (inactive)
22,O=C(Nc1ccc(NC(=O)c2cccs2)cc1)c1ccc(Cl)cc1,81% (inactive)
23,Cc1ccc(CN2CCCn3nc(C(=O)NC(C)C)cc3C2=O)cc1,-2% (active)
24,CCOc1ccc(S(=O)(=O)N(C(C)=O)c2ccc3oc(C)c(C(=O)OC)c3c2)cc1,130% (inactive)
25,Cc1ccccc1NC(=O)CSc1nc(-c2ccc(F)cc2)nc2c1Cc1ccccc1O2,77% (inactive)
26,Cc1ccn2c(Nc3ccccc3C)c(-c3ccccc3)nc2c1,-3% (active)
